The list is not random: actives were taken first. Their share in the collection is about 1.3%.
KLK7 zymogen act: activates the human kallikrein-7 zymogen; P49862; purified proKLK7, EDANS-DABCYL substrate fluorescence; 100% is mature enzyme control, 0% vehicle; activation, % at 7 µM; 370,000 compounds, 0.9% hits;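 active = activation above the mean of all tested compounds plus 3 SD, computed per campaign excluding outliers beyond control limits, cut at about 13% in these data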
Target sequence (P49862 whole entry, looked up): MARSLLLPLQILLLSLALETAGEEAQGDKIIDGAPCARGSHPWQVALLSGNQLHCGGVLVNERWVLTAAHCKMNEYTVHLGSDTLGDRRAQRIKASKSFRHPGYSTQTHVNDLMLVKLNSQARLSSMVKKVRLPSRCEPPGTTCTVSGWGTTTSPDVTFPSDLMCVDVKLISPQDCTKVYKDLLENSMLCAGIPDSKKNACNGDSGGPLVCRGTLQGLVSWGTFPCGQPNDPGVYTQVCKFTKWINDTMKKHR
GC-A act: GC-A (human) enzyme activation; P16066; HEK293 GC-A cells, cGMP TR-FRET, EC30 ANP; 0% at EC30 ANP, 100% saturating ANP; activation, % at 10 µM; 370,000 compounds, 0.14% hits; AID 1671463; in the data active = activation above about 40%
HIF activator: HIF pathway transcriptional activation; U2OS HRE-luciferase reporter, luminescence; normalized: DMSO 0%, desferrioxamine 100%; activation, % at 7.5 µM (by protocol); 300,000 compounds, 0.32% hits; AID 1910;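 active = mean activation of at least 10% of the iron chelator positive control signal, with at least half of replicates also reaching 10%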
NPR2 activator: GC-B (human) receptor activation | AID 1920062 | P20594 | activation, % at 10 µM | HEK293-GC-B cells, CNP EC30, cGMP TR-FRET; 0% at EC30 CNP, 100% saturating CNP | 370,000 compounds, 0.11% hits;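 active = activation at 10 µM reaching about 35% in either raw or pattern-adjusted values, limit read from the data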
KLK7 act conf: proKLK7 activation, confirmation. AID 686949. shares compounds with KLK7 zymogen act. 3,200 compounds, 68% hits. purified proKLK7, EDANS-DABCYL substrate fluorescence; scaled: vehicle 0, mature enzyme 100. activation, % at 7 µM;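 active = activation, as change over the incubation, above the mean of all tested compounds plus 3 SD, cut at about 13% in these data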
EDANS-DABCYL int: optically interferes with EDANS-DABCYL signal, flagging KLK7 hits | activation, % at 7 µM | shares compounds with KLK7 zymogen act | 3,200 compounds, 80% hits | EDANS-DABCYL substrate fluorescence interference, no enzyme, 4 h; solvent 0%, active enzyme control 100% | AID 686952;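 active = activation above the all-compound mean plus 3 SD, ignoring values outside control-based bounds, cut at about 4.8% in these data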;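 also: value is the 4 h activation minus the activation read at time zero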
K7 EDANS ctr: optically interferes with EDANS-DABCYL fluorescence, kallikrein-7 activator counter-screen | shares compounds with KLK7 zymogen act | EDANS-DABCYL peptide fluorescence interference, no enzyme | EC50, µM | 250 compounds, 20% hits | AID 720493;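 active = compounds that raise the fluorescence signal in this interference counterscreen, with EC50 at or below 10 µM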;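 also: intact quenched peptide substrate alone read at 355 nm excitation and 520 nm emission; signal is fluorescence gain from T0 to T4 after four hours at room temperature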
The depositor's hits bear a star; nt = no result shown.

SMILES | KLK7 zymogen act | GC-A act | HIF activator | NPR2 activator | KLK7 act conf | EDANS-DABCYL int | others
O=S1(=O)c2c(cccc2N2CCC[C@@H]2CO)OCCCN1C1CC1 | 0 | 0 | nt | 6 | nt | nt
Cc1c(NC(=O)c2cc3c(=O)n4ccccc4nc3s2)c(=O)n(-c2ccccc2)n1C | 0 | 1 | 0 | 0 | nt | nt
COc1ccc(-c2oc3c(c2C#CC(C)(C)O)C(OC)CCC3)cc1 (stereo not given) | 23* | -3 | nt | 1 | -15 | -22
COc1nc(Nc2nc3ccccc3c(=O)[nH]2)nc2ccc(C)cc12 | 0 | 5 | 0 | 5 | nt | nt
Cc1cc(C)cc(NC(=O)c2cc3c(=O)n4ccccc4nc3s2)c1 | 1 | -5 | 0 | -4 | nt | nt
O=C1O[C@@H](c2ccc(O)cc2)Cc2cccc(O)c21 | 49* | -1 | nt | -6 | 44* | 52*
CC(=O)Nc1cccc(N2C(=O)CC(Cc3ccccc3)C2=O)c1 (stereo not given) | 0 | 1 | 0 | 5 | nt | nt
CC1CCCCN1Cc1c(O)ccc2c(=O)c(-c3ccc(Cl)cc3)coc12 (stereo not given) | 17* | -1 | 2 | 1 | 27* | 26*
COc1ccc2oc3ccc(OC)cc3c(=O)c2c1 | 1 | 1 | 4 | -6 | nt | nt
CCCCCn1c(N)c(C#N)c2nc3ccccc3nc21 | 22* | 3 | 2 | -1 | -60 | -56
COc1cc(-c2cc(C(=O)Nc3cc(S(=O)(=O)N4CCOCC4)ccc3C)c3ccccc3n2)cc(OC)c1OC | 211* | 3 | nt | 10 | 233* | 316*
CCCCc1cc(=O)oc2cc(C)cc(OCC(=O)N3CCC(C(=O)O)CC3)c12 | 17* | 3 | 0 | 2 | 25* | 18* | K7 EDANS ctr=>70
COc1ccc(C2=NN(c3ccc(C(=O)O)cc3)C(c3ccc(OC)c(OC)c3)C2)cc1 (stereo not given) | 67* | 17 | 0 | -3 | 65* | 63*
CCc1cc2c(COC(=O)c3cccc(NS(C)(=O)=O)c3)cc(=O)oc2cc1O | 54* | 0 | 0 | 4 | 62* | 55*
COC(=O)[C@]12C[C@H](CC(=O)N3CCOCC3)C(=O)N(CCC3=CCCCC3)C1=C[C@H](C(C)C)O[C@@H]2C1CC1 | 0 | -3 | nt | 1 | nt | nt
Cc1cc(=O)oc2cc(OCC(=O)N3CCOCC3)c(Cl)cc12 | 18* | 2 | nt | -3 | 33* | 24* | K7 EDANS ctr=>70
CCC[C@H]1OC(=O)[C@@H]2CCCN2C(=O)[C@H]([C@H](C)Cc2ccccc2)NC(=O)[C@@H]2CCCN2C(=O)[C@@H]2CCCN2C(=O)[C@H](C(C)C)OC(=O)[C@@H]2CCCN2C(=O)[C@H](C(C)C)NC(=O)C1(C)C | nt | 1 | nt | 3 | nt | nt
Cc1cc(NC(=O)c2ccc3nccnc3c2)ccc1Br | -1 | 3 | nt | 0 | nt | nt
O=c1ccc2ccc(Oc3ccc([N+](=O)[O-])cc3[N+](=O)[O-])cc2o1 | nt | nt | 2 | nt | nt | nt
COC(=O)c1c(C)nc2nonc2c1N | 14* | 6 | nt | -1 | 47* | 49*
CCC1CCCN1Cn1cnc2c([nH]c3ccc(Cl)cc32)c1=O (stereo not given) | 0 | 3 | 0 | -5 | nt | nt
COc1ccc(C(=O)OCCN2CCN(C3CN(Cc4cn(Cc5ccccc5C(F)(F)F)nn4)S(=O)(=O)C3)CC2)cc1OC (stereo not given) | 0 | -1 | nt | -1 | nt | nt
C[C@H](O)[C@@H]1C(=O)N2CCc3c([nH]c4ccccc34)[C@@H]2C[C@@H]1N(C)C(=O)NC1CCCCC1 | 36* | 11 | nt | 7 | 26* | 21* | K7 EDANS ctr=8.4*
COc1ccc(N2CCN(C(=O)C3Cc4ccccc4CN3C(=O)c3ccccc3)CC2)cc1 (stereo not given) | 0 | 0 | 2 | -4 | nt | nt
Cc1cc2oc3cc(NCCC4CCCN4C)ccc3c(=O)c2cc1C (stereo not given) | 62* | 10 | 2 | -8 | 68* | 64*
SMILES | KLK7 zymogen act | GC-A act | HIF activator | NPR2 activator | KLK7 act conf | EDANS-DABCYL int | others
Cc1ccc(C2Nc3ccccc3C(=O)N2Cc2ccco2)cc1 (stereo not given) | 13* | -4 | 0 | -8 | -22 | -19
COC(=O)[C@H](C(C)C)N(Cc1cn(Cc2ccc(C)cc2)nn1)S(=O)(=O)c1ccccc1Br | 0 | 1 | nt | 5 | nt | nt
O=C(NCc1ccccc1)[C@@H]1CCCN1C(=O)[C@H]1CCCN1C(=O)c1ccc(Cl)cc1 | 1 | -7 | nt | -2 | nt | nt
CCCN(CC1CC1)C(=O)CNc1nnnn1-c1ccccc1 | 0 | 1 | nt | -5 | nt | nt
COC(=O)c1ccc2c(c1)C(C)(C)C(/C=C/c1ccc(O)cc1)=[N+]2C | 25* | -5 | -4 | -4 | 0 | 2
C=CCn1c(SCC(=O)c2ccc(F)cc2)nnc1-c1ccc(F)cc1 | 0 | -2 | nt | -9 | nt | nt
COc1ccc2cc3cc(C(=O)NCC4CCCO4)oc3nc2c1 (stereo not given) | 48* | 6 | 2 | 2 | 66* | 71*
CC(=O)Nc1ccc(S(=O)(=O)C(C#N)c2nc3ccccc3nc2NCCCO)cc1 (stereo not given) | 39* | -7 | 0 | -4 | 53* | 69*
CN(C)CCNc1oc(-c2ccccc2F)nc1C#N | 57* | 7 | 0 | -3 | 30* | 33*
Cn1cccc1/C=N\NC(=O)c1cncc(Br)c1 | 0 | -2 | 0 | 1 | nt | nt
COc1ccc(OC)c(C=Nc2ccccc2-c2nc3ccccc3[nH]2)c1 | 31* | -28 | 1 | -9 | -142 | -118
CCNC(=S)Nc1ccc2c(c1)c(=O)n(C)n2CC=C(C)C | 46* | -5 | nt | -4 | 31* | 33*
COc1cccc(OC)c1C(=O)Nc1nc2cc3c(cc2s1)OCO3 | 19* | 4 | 0 | -4 | -13 | -12
O=C1CCCc2nc3c(cc21)C(O)Oc1ccccc1-3 (stereo not given) | 71* | 8 | -1 | 8 | 52* | 65*
O=C(NC1CCCCN(Cc2cccc(F)c2)C1=O)c1ccc2ccccc2c1 (stereo not given) | 0 | 2 | nt | -5 | nt | nt
COC(=O)C1CCN(C(=O)c2cc(-c3ccco3)nc3ccccc23)CC1 | 48* | -3 | nt | 4 | 36* | 27* | K7 EDANS ctr=>70
CCN1CCN(CCCNC(=O)c2ccc3c(c2)N(Cc2ccccc2)CCS3)CC1 | 35* | -1 | -1 | 1 | -26 | -28
Clc1cc(Cl)cc(CNC2CCC23CCC(c2ccccc2)CC3)c1 (stereo not given) | nt | -3 | nt | -1 | nt | nt
COc1ccc(N2CCN(CCNS(=O)(=O)c3ccc(Br)s3)CC2)cc1 | 0 | 1 | nt | 8 | nt | nt
O=[N+]([O-])c1ccc(Cn2ccc3ccc(-c4ccc5ccn(Cc6ccccc6)c5c4)cc32)cc1 | -1 | 0 | nt | 1 | nt | nt
CCCC(=O)N1CCC[C@]2(CC[C@H](CCC(C)=O)O2)C1 | 0 | 4 | nt | 2 | nt | nt

Screening data: PubChem, several laboratories
